Test results as given in PubChem BioAssay AID652180 (National Center for Advancing Translational Sciences (NCATS), 2013).
Records with an inconclusive call do not appear. Unmarked numbers belong to inactive results. Calls of active or inactive are those of the source. The call rests on the fitted dose curve; in most records, active means well fitted inhibition curve with a large enough effect; inconclusive means small, poorly fitted or top-dose-only effect; inactive means no such curve, though single readings can be large or run the other way.

Test: qHTS Assay for Lipid Storage Modulators: 3T3L1 Assay against Probe and Analogs
Settings: 3T3-L1 lipid droplets, BODIPY imaging, oleic acid, 18-24 h; series mostly up to 46.1 µM; activity change, negative = decreased lipid storage: at the top concentration
From the text: Storing lipids as a reservoir for energy or the anabolism of elementary metabolites is a common feature of probably all cells and is conserved from bacteria to humans. The universal cellular lipid storage organelle is the so-called lipid storage droplet (LD). Although ubiquitous, LDs share a simple structure composed of a hydrophobic core that harbors the storage lipids, which is shielded by a droplet-specific phospholipid monolayer to which proteins are attached. The current model of LD biogenesis involves an incorporation of the lipid core into the membrane leaflets of the endoplasmic reticulum (ER) followed by a subsequent budding-like maturation of a LD, which ultimately pinches off. Once released, LD volume can increase by localized lipogenesis or fusion of existing droplets. Storage lipids are re-mobilized enzymatically by lipase activity. Lipase regulation in the adipocyte is heavily studied and involves multiple components including catecholamine signaling, the LD-associated proteins Perilipin and comparative gene identification-58 (CGI-58) and at least two lipases named hormone sensitive lipase (HSL) and adipocyte triglyceride lipase (ATGL). LD regulation outside of the adipocyte is poorly understood and only few components are known. However, there is an urgent need to learn more about ectopic fat depots as mislocalized storage of lipids, for example in the liver or muscle, is an eminent health problem associated with insulin resistance or the metabolic syndrome. We developed a laser-scanning cytometer assay to enable 1,536-well screening and combined the results of the small molecules screen with an RNAi database based on lipid storage. In this assay we tested analogs of the probe against a mammalian cell line (3T3L1), to see if these small molecules could disrupt lipid storage. NIH Molecular Libraries Probe Production Centers Network [MLPCN] NIH Chemical Genomics Center [NCGC] MLPCN Grant: MH085686 Assay Submitter (PI): Mathias Beller, Max-Planck-Institut fur Biophysikalische Chemie
3T3L1 cells were obtained from ATCC (CL-173). 4 uL of cells at 1.25 X 105 cell/mL were dispensed into 1536 well Poly-D-Lysine coated black with clear bottom imaging plates (Corning, #7356) to obtain 500 cells/well, and cultured at 37 °C, 95% humidity, and 5% CO2 overnight. The culture medium used was OPTI-MEM containing 5% fetal bovine serum (FBS). Triacsin C (Sigma-Aldrich T-4540), an inhibitor of long-chain fatty acyl CoA synthetase that blocks synthesis of triglycerides, was used as a positive control for lipid under-storage. A total of 23 nL of compounds dissolved in DMSO at different concentrations were transferred to the assay plates using a Kalypsys 1536-pin tool, the final DMSO concentration was 0.46%. One microliter of oleic acid at 400 uM (Calbiochem, #4954) was added to induce lipid droplet formation in the cells, and the plates were lidded. After 18-24 hours of incubation at 37 °C, 95% humidity, and 5% CO2, cells were fixed (8 % paraformaldehyde in PBS, 30 min, room temperature), washed three times with PBS, then stained for lipid droplet and nucleus using 4uL of PBS solution containing BODIPY lipid dye 493/503 (1:2000 dilution, Life Technologies, #3922) and Hoechst 33342 (1:1000, Life Technologies, #H3570) with Washer dispenser EL406(Biotek). Images were acquired using InCell 2000 (GE). Number of cells, number of lipids and sizes of lipids were analysis using GE Investigator software.

SMILES | Potency | activity change, negative = decreased lipid storage [%]
CCOc1ccc(CCNC(=O)c2ccc(Oc3ccccc3)cc2)cc1OCC | 246 nM (active) | 
CCOc1ccc(CCNC(=O)c2cc3ccncc3n2Cc2cccc(C)n2)cc1OCC |  | -25.1
CCOc1ccc(CCNC(=O)c2cc3cnccc3n2Cc2cccc(C)n2)cc1OCC |  | -20
CCOc1ccc(CCNC(=O)c2cc3ccccc3n2Cc2ccccn2)cc1OCC | 46.9 nM (active) | 
CCOc1ccc(CCNC(=O)c2cc3ncccc3n2Cc2cccc(C)n2)cc1OCC |  | -26
CCOc1ccc(CCNC(=O)c2cc3sccc3n2Cc2ccc(F)cc2F)cc1OCC | 23.5 nM (active) | 
CCOc1ccc(CCNC(=O)c2ccccc2)cc1OCC | 2350 nM (active) | 
